Holding throughout (test): NCI-60 one-dose screen, 48 h (100 = growth as untreated, 0 = no growth, -100 = all killed)
Holding throughout (details): 10 µM unless noted

The subject of assay [1] is NCI-H23 lung.
The test system of assay [2] is NCI-H226 lung.
Assay [3] deals with NCI-H322M lung.
Assay [4] deals with HOP-62 NSCLC.
Assay [5] relates to NCI-H460 lung.
In assay [6] the test system is HOP-92 NSCLC.
Assay [7] has as its system NCI-H522 lung.
Assay [8] relates to A549/ATCC NSCLC.
Assay [9] concerns 786-0 renal.
Assay [10] relates to COLO 205 colon.

Structures are written as SMILES. “And” between values parts separate entries of the source, which are not always exact repeats. Equal values may be shown once. About 83,000 compounds went through this panel and 20% of them were active in at least one assay; those are over-represented in the sample as a whole.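 Method: cells in 96-well plates; compound added at one concentration; 48 h incubation; percent growth measured; values under 10 scored active.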 A number with no mark means an inactive call. The source made the active and inactive calls.

`O=C1/C(=C/c2cnc(-c3ccccc3)s2)SC(=S)N1Cc1ccc2c(c1)OCO2`: the growth in [1] was 47.1%; in assay [2] it was 75.6%; in [3], 92.2%; in assay [4], 12.2%; in [5] it was 97.2%; in assay [6], 48.6%. The growth in [7] was 47.5%; in [8], 101%; in [9] it was 31.2%; in assay [10] it was 125%.
With `Cn1cc(-c2cc(N)n3nc(-c4c[nH]c5ccc(F)cc45)cc3n2)c2cc(Br)cnc21`, the growth in assay [1] was 94.3%; in assay [2], 68.6%; in assay [3] it was 80.1%; in [4], 71.1%; in [5], 57.5%; in [6] it was 27.3%. Besides, the growth was 27.6% in [7], 54% in assay [8], 44.4% in assay [9] and 119% in assay [10].
On to `O=C1/C(=C/C=C/c2ccco2)SC(=S)N1CC(=S)C1C=CS(=O)(=O)C1` (stereo not given), for which the growth in [1] was 83.1%; in [2], 89.1%; in [3], 38.8%; in [4], 130%; in assay [5], 29.2%; in assay [6], 121%. Moreover, the growth is 32.5% in [7], 47.7% in [8], 91.2% in [9] and 76% in assay [10].
In the case of `COc1ccc(NC(=O)Nc2nc3ccc([N+](=O)[O-])cc3s2)cc1`, the growth is -2.33% (active) in [1]; 6.28% (active) in [2]; 13.1% in [3]; 25.4% in [4]; 3.86% (active) in [5]; -5.8% (active) in [6]. For the same molecule, the growth is 1.25% (active) in assay [7], 30.2% in [8], 35.3% in [9] and 67.9% in [10].
Regarding `O=C1N/C(=N\c2nccs2)S/C1=C\c1ccc([N+](=O)[O-])cc1`, the growth in assay [1] was 32.7%; in [2], 6.47% (active); in assay [3] it was 23.2%; in assay [4] it was 37.4%; in assay [5], 8.33% (active); in assay [6], 16.7%. The growth is -1.75% (active) in assay [7], 9.8% (active) in [8], 19.7% in assay [9] and 23.2% in assay [10].
`O=C(N/N=C/c1ccc(B(O)O)s1)c1[nH]c2ccc(Br)cc2c1-c1ccccc1`: the growth was -94.9% (active) in assay [1]; -45.2% (active) in [2]; -79.1% (active) in assay [3]; -69.8% (active) in assay [4]; -76% (active) in [5]; -60.2% (active) in [6]. Also, the growth in assay [7] is -83% (active); in assay [8] it was -62.8% (active); in [9] it was -66.2% (active); in assay [10], -81.8% (active).
For `CCCCCCCCc1cccc(CC(=O)Nc2ccc(C)cc2C(=O)O)c1`, the growth in assay [1] was 59.3% [25 µM]; in assay [2] it was 65.3% [25 µM]; in assay [3], 62.7% [25 µM]; in assay [4], 54.8% [25 µM]; in [5] it was 20.4% [25 µM]; in assay [6] it was 83.8% [25 µM]. The growth in [7] is 38.7% [25 µM]; in assay [8] it was 31.4% [25 µM]; in assay [9], 34.1% [25 µM]; in [10], 59.1% [25 µM].
With `FC(F)(F)CN1CCN(CCn2c(C(F)(F)F)cc3c(Cl)ncnc32)CC1`, the growth is 16.5% in [1]; 86.7% in [2]; -22.9% (active) in [3]; 40.2% in assay [4]; -41.2% (active) in assay [5]; 72.2% in assay [6]. For the same molecule, the growth is -79.3% (active) in assay [7], 98.8% in [8], 84.6% in [9] and 70.5% in assay [10].
With `CC1(C)CC(=O)C2=C(C1)OC(N)=C(c1nc3ccccc3[nH]1)C2c1ccc(Cl)cc1` (stereo not given), the growth in assay [1] was 46.5% and 106%; in [2], 65.7% and 123%; in assay [3], 51.3% and 101%; in assay [4] it was 87% and 116%; in assay [5], 57% and 112%; in assay [6], 54.8% and 119%. Besides, the growth is 55% and 111% in [7]; 64.6% and 115% in assay [8]; 62.1% and 102% in assay [9]; 78.8% and 121% in assay [10].
For `CCCSc1nnc(-c2c(C)nc3sccn23)o1`, the growth in assay [1] was 90.5%; in assay [2] it was 66.6%; in assay [3], 73.9%; in assay [4] it was 112%; in assay [5], 97.9%; in [6], 73.8%. Moreover, the growth is 98.7% in assay [7], 98.2% in assay [8], 92.8% in assay [9] and 118% in [10].
As for `CCN1C(=O)N(CC)C2NNC(Sc3c(C(=O)O)c4ccccc4n(CCC(C)C)c3=O)=NC21` (stereo not given), the growth in assay [1] was 10.7%; in assay [2] it was 30.4%; in assay [3] it was 52.9%; in [4], 27.3%; in assay [5] it was -7.83% (active); in assay [6], 49.4%. Also, the growth in assay [7] is -21.7% (active); in assay [8], 12.4%; in assay [9], 16%; in assay [10] it was -20.8% (active).
`O=C(Nc1ccc(Cl)c(C(F)(F)F)c1)N1CCN(c2cc(-c3cn(-c4ccccc4)nc3-c3cccc(O)c3)ccn2)CC1`: the growth in assay [1] is -27.3% (active); in assay [2], -16.2% (active); in assay [3], 14.8%; in [4] it was 14.5%; in [5] it was 7.84% (active); in assay [6], -2.61% (active). The growth is -17.3% (active) in [7], 14.7% in assay [8], 8.51% (active) in assay [9] and -2.61% (active) in assay [10].
In the case of `N#CC1=C(c2cccs2)Nc2c(c(-c3ccccc3)nn2-c2ccccc2)C12C(=O)Nc1ccccc12` (stereo not given), the growth is 13.6% in assay [1]; 12.8% in assay [2]; 80.1% in assay [3]; -20% (active) in assay [4]; 5.58% (active) in assay [5]; -13.1% (active) in [6]. Besides, the growth is 5.69% (active) in assay [7], 5.42% (active) in assay [8], 1.25% (active) in [9] and 55.9% in assay [10].
For the molecule `Cc1nn(-c2ccccc2)c2nc(C)n(C(=O)N/N=C/c3cccc([N+](=O)[O-])c3)c(=O)c12`, the growth in assay [1] was 77.7%; in assay [2], 105%; in [3], 91.7%; in assay [4], 98.6%; in assay [5], 93.7%; in [6], 103%. Further, the growth was 47.4% in [7], 83.7% in assay [8], 108% in assay [9] and 117% in assay [10].
`Nc1nn2c(-c3cc4cc(Br)ccc4oc3=O)ccnc2c1N=Nc1ccccc1`: the growth in assay [1] was 1.73% (active); in assay [2] it was -55.6% (active); in assay [3], 8.62% (active); in [4], 1.3% (active); in assay [5], -28% (active); in [6] it was -18.8% (active). The growth in [7] was -51.6% (active); in assay [8] it was 53.4%; in [9] it was -3.59% (active); in assay [10] it was 80.2%.
Turning to `COC(=O)c1ccc(-c2c(-c3ccccc3)c(F)c3oc(C(=O)OC)c(N)c3c2-c2ccccc2)cc1`, the growth is 87% in [1]; 100% in assay [2]; 97.1% in [3]; 94% in assay [4]; 99.7% in [5]; 85.1% in assay [6]. Also, the growth is 83.4% in assay [7], 98.9% in assay [8], 103% in assay [9] and 99.7% in [10].
For the molecule `CCOC(=O)c1ccc(NC(=S)NC(=O)c2ccc(NC(=O)C(C)C)cc2OC)cc1`, the growth was 15.9% in assay [1]; 22.3% in [2]; 74.9% in assay [3]; 53.9% in assay [4]; 44.5% in assay [5]; 33.6% in assay [6]. Also, the growth was 30.9% in assay [7], 80.2% in [8], 85.2% in [9] and 37.5% in assay [10].
Consider `N/C(=N\c1nc2ccccc2s1)NC(=O)Nc1ccccc1F`, for which the growth in assay [1] was 19.9%; in assay [2] it was 46.2%; in assay [3], 54.5%; in assay [4], 0.224% (active); in assay [5] it was 30.2%; in assay [6], 19.3%. In addition, the growth in assay [7] was -45.5% (active); in [8], 47.5%; in assay [9] it was 17.7%; in [10], -33% (active).
For `CCOC(=O)c1ccc(NC(=S)NC(=O)c2cccc(NC(=O)c3ccc(C)cc3)c2)cc1`, the growth in assay [1] was 66.8%; in [2], 32.2%; in assay [3], 74.7%; in [4], 40.4%; in [5] it was 75.9%; in assay [6], 36.4%. The growth in assay [7] was 50.6%; in assay [8], 48.2%; in [9], 81.2%; in assay [10] it was 77.9%.
As for `COc1cc(CNC(=O)C[C@H](C)CCC=C(C)C)ccc1OCc1cn(-c2ccccc2F)nn1`, the growth in [1] is 68.3%; in assay [2], 73.3%; in [3], 92.7%; in [4], 46.7%; in assay [5], 89%; in [6], 4.63% (active). In addition, the growth in [7] was 57.1%; in assay [8], 80.6%; in assay [9], 43.6%; in [10], 112%.
For `C[C@@H]1CN(c2ccc3ncc(C#Cc4cncc(C(=O)Nc5ccc(CN6CCN(C)CC6)c(C(F)(F)F)c5)c4)n3n2)C[C@@H](C)O1`, the growth was -87.5% (active) in [1]; -86.3% (active) in [2]; -78.9% (active) in assay [3]; -59.8% (active) in [4]; -80% (active) in [5]; -87.7% (active) in assay [6]. In addition, the growth was -73.3% (active) in assay [7], -59% (active) in assay [8], -95.9% (active) in assay [9] and -77.7% (active) in assay [10].
For the molecule `COc1ccc(Nc2nnc(-c3c[nH]c4ccccc34)o2)cc1`, the growth in assay [1] is 82.7%; in assay [2], 74.9%; in assay [3] it was 89.8%; in assay [4], 77.8%; in assay [5], 96.3%; in [6], 84.5%. The growth in assay [7] is 32.2%; in assay [8], 89.3%; in [9], 91.9%; in assay [10] it was 113%.
Take `Cc1ccc2c(c1)/C(=C/C(=O)c1cc3ccccc3oc1=O)C(=O)N2`: the growth in assay [1] was 71.6%; in [2], 51.8%; in assay [3] it was 101%; in assay [4], 89.4%; in assay [5], 97%; in [6] it was -4.43% (active). Moreover, the growth in assay [7] is -94.4% (active); in assay [8], 89.5%; in assay [9], 74.7%; in assay [10], 30.4%.
Turning to `Nc1cc2ccccc2c(=O)n1NC(=O)c1ccccc1`, the growth in assay [1] is 87.4%; in [2], 80.8%; in [3], 104%; in assay [4] it was 103%; in assay [5], 105%; in assay [6], 111%. In addition, the growth in assay [7] is 89.3%; in [8] it was 103%; in [9], 105%; in assay [10] it was 111%.
Regarding `N#Cc1cc(-c2ccc3ncnc(N4CCc5cc(F)c(Cl)cc54)c3c2)cnc1N`, the growth in assay [1] was 50.2%; in assay [2], 59.1%; in assay [3], 38.4%; in assay [4] it was 77.5%; in assay [5], 5.5% (active); in assay [6], 1.74% (active). For the same molecule, the growth in assay [7] is 46%; in assay [8], 42%; in [9] it was 22.1%; in assay [10], 12.2%.
In the case of `O=C(NC(=S)N1CCN(c2ncnc3c2cnn3-c2ccccc2)CC1)c1ccc(Br)cc1`, the growth in assay [1] was 64.4%; in assay [2], 60.6%; in [3] it was 75.4%; in assay [4], 37.4%; in assay [5], 69.2%; in assay [6], 47.2%. The growth in assay [7] was 60.9%; in assay [8], 80.6%; in assay [9] it was 72%; in assay [10], 98.7%.

The values above are taken from PubChem BioAssay (NCI).
